Experimental data from PubChem BioAssay (NCI).
This is part of a sample that, as a whole, favours compounds with a hit. Of some 83,000 tested, about 20% had one in any assay.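 Cells were grown in 96-well plates and exposed to the test compound at a single concentration for 48 hours; results are reported as percent growth, with values below 10 considered active.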 Unmarked numbers belong to inactive results. Active and inactive are the calls of the source.

test system: HL-60(TB) leukemia; assay: NCI-60 one-dose screen, 48 h (100 = growth as untreated, 0 = no growth, -100 = all killed); conditions: 10 µM unless noted

SMILES	growth
C#CCOc1ccc2ncnc(Nc3ccc(NC(=O)C=C)cc3)c2c1	-52.5% (active)
CC(=O)N1N=C(c2ccc(Nc3nc(NCCO)nc(NCCO)n3)cc2)CC1c1ccc(Cl)cc1 (stereo not drawn)	117%
C=CN(C(=O)N1CCN(c2cc3c(cc2F)c(=O)c(C(=O)O)cn3C2CC2)CC1)c1nc(-c2ccc(OC)cc2)cs1	-22.9% (active)
CN1CCN(c2c(F)cc(NC3=C(Cl)C(=O)c4ncccc4C3=O)cc2F)CC1	-24.7% (active)
CSCc1ncc(-c2ccc(C(F)(F)F)cc2)c(NC2CCCCCC2)n1	20.7% [25 µM]
Cc1nn(-c2ccccc2)cc1/C=C1\SC(N2CCCCC2)=NC1=O	93%
c1ccc(CCn2cccc2)nc1	1.63% (active)
Cn1c(O)c(N=NC(=O)c2cc(-c3ccccc3)on2)c2ccccc21	80.8%
NC(CSC(c1ccccc1)(c1ccccc1)c1cccc2ccccc12)C(=O)O (stereo not drawn)	88.5%
COc1cc2cc(Oc3ccc(NC(=O)Nc4ccc(Cl)c(Cl)c4)cc3)c(C)nc2cc1OCCN1CCCCC1	44.1%
CC(=O)OC[C@]12CC[C@@H](C(=O)CBr)[C@@H]1[C@H]1CC[C@@H]3[C@@]4(C)CCCNC(C)(C)[C@@H]4CC[C@@]3(C)[C@]1(C)CC2	-18% [100 µM] (active)
O=C(Nc1ccc(Nc2cc(Nc3ccccc3)ncn2)cc1)Nc1cc(C(F)(F)F)ccc1F	106%
FC(F)(F)c1ccc(Cn2cc(CSc3nc4ccccc4s3)nn2)cc1	97.9%
